Reference: PubChem BioAssay (Tox21)
Inconclusive results are not listed. Entries that show only a call come without a potency. Activity calls are given as the source filed them. Unless noted, calls follow the shape of the full dose curve.

Legend:
[1] = Nuclear factor erythroid 2-related factor 2/antioxidant responsive element (Nrf2/ARE) small molecule agonists: luciferase reporter gene qHTS assay in human keratinocytes (AID 1919969); also: nearly all actives have a fitted effect of over 35% in size; also: potency is read from the fitted curve at half-maximal effect
[2] = target: Gonadotropin-releasing hormone receptor (Homo sapiens) (UniProt P30968); assay: Human gonadotropin-releasing hormone receptor (GnRHR) small molecule agonists, calcium flux assay in GnRHR-HEK293 cells (AID 1920063); also: nearly all actives have a fitted effect of over 35% in size
Gonadotropin-releasing hormone receptor (Homo sapiens), sequence (P30968 whole entry, looked up): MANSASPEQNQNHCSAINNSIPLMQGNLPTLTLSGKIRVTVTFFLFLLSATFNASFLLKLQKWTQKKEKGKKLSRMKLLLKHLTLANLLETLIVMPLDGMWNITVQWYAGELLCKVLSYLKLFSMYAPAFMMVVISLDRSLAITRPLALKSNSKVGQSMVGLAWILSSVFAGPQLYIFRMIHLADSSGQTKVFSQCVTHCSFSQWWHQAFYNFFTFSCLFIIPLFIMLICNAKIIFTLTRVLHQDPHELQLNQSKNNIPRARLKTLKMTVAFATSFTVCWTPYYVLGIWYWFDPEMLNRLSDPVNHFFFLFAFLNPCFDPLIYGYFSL
How it was run: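 Agonist activity was measured as intracellular calcium flux in HEK293 cells engineered to stably express human GnRHR. After dye loading for 1 hour at 37 C, compounds in DMSO were added and fluorescence was followed for 3 minutes.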

[3] = target: KiSS-1 receptor (Homo sapiens) (UniProt Q969F8); assay: Human kisspeptin (KISS1R) small molecule agonists, calcium flux assay in KISS1R-HEK293 cells (AID 1920064; active = well fitted activation curve with a large enough effect in the repeat runs)
KiSS-1 receptor (Homo sapiens), sequence (Q969F8 whole entry, looked up): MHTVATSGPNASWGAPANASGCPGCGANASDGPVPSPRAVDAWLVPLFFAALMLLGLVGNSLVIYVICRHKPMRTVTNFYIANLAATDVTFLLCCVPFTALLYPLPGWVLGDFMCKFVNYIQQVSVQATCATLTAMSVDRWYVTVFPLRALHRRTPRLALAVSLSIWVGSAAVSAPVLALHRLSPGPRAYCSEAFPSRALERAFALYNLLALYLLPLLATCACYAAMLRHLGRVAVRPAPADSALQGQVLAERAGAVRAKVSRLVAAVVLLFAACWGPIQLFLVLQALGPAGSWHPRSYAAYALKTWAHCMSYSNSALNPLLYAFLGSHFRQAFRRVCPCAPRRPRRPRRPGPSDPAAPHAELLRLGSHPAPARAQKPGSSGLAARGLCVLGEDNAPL
How it was run: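 Agonist activity is monitored as intracellular calcium rise in engineered HEK293 cells carrying human KISS1R. Cells are dye-loaded for 1 h at 37 C before compound addition, and fluorescence is recorded for 3 min.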

[4] = G protein-coupled receptor (GPCR) small molecule agonists, calcium flux assay: HEK293 wild type cell line counter screen (AID 1920065)
How it was run: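 Seed cells, incubate 18 h (37 C, 5% CO2); add calcium dye, 1 h at 37 C; pin-transfer compounds, ATP control or DMSO; read fluorescence 480/540 nm each second for 3 min.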

[5] = p53 small molecule agonists, cell-based qHTS assay with human liver microsomes (AID 1963577);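 also: p53 response element beta-lactamase reporter cells with liver microsomes plus NADPH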
How it was run: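 In this qHTS, p53 response-element beta-lactamase cells receive test compound together with a microsome/NADPH activating system (0.5 mg/mL final each) and are incubated 16 h at 37 C before LiveBLAzer fluorescence detection.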

[6] = p53 small molecule agonists, cell-based qHTS assay with rat liver microsomes (AID 1963578); also: potency is read from the fitted curve at half-maximal effect
How it was run: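 Agonist mode in p53RE-bla reporter cells, with compounds co-incubated 16 h at 37 C alongside 0.5 mg/mL rat liver microsomes and 0.5 mg/mL NADPH (final), followed by a 2 h LiveBLAzer detection step.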

[7] = p53 small molecule agonists, cell-based qHTS assay with human liver microsomes: qHTS cell viability counter screen (AID 1963579); also: nearly all actives have a fitted effect of over 45% in size
How it was run: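 Metabolically activated exposure: compounds, human liver microsomes and NADPH (0.5 mg/mL final apiece) were added to p53RE-bla cells seeded 5 h earlier, left 16 h at 37 C, and then assessed for viability by CellTiter-Glo luminescence.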

[8] = p53 small molecule agonists, cell-based qHTS assay: qHTS cell viability counter screen (AID 1963581); also: nearly all actives have a fitted effect of over 45% in size
How it was run: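 Viability was counter-screened in parallel with the p53 agonist reporter by measuring intracellular ATP luminescence in the same HCT-116 p53RE-bla wells after 16 h compound treatment at 37 C.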

[9] = cAMP Responsive Elements (CRE) small molecule agonists, cell-based qHTS assay (AID 1963590)
How it was run: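 Cells carrying a CRE-driven beta-lactamase reporter (HEK 293T) are seeded, incubated overnight (18 h), and treated with test compounds for 3 h at 37 C; reporter activity is then detected with a FRET substrate after 2 h at room temperature.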

[10] = cAMP Responsive Elements (CRE) small molecule antagonists, cell-based qHTS assay (AID 1963591; active = well fitted inhibition curve with a large enough effect in the signal ratio in the repeat runs, not every such curve was filed as active; the % refers to the signal ratio)
How it was run: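 Cells (CRE-bla HEK 293T, DMEM with 10% dialyzed FBS and 25 mM HEPES) are seeded and incubated 18 h. Compounds are added with NKH477 agonist at 0.25 uM final for 3 h, then FRET substrate for 2 h.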

[11] = p53 small molecule agonists, cell-based qHTS assay with rat liver microsomes: qHTS cell viability counter screen (AID 1963580); also: nearly all actives have a fitted effect of over 45% in size; also: potency is read from the fitted curve at half-maximal effect
How it was run: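 Counter screen for cytotoxicity under metabolic activation: rat liver microsomes and NADPH, 0.5 mg/mL final each, added with compounds to p53RE-bla HCT-116 cells; 16 h at 37 C, then ATP luminescence read.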

[12] = target: 5-hydroxytryptamine receptor 2A (Homo sapiens) (UniProt P28223); assay: 5-hydroxytryptamine receptor 2A (HTR2A) small molecule agonists, cell-based qHTS assay (AID 1963587); also: nearly all actives have a fitted effect of over 30% in size
5-hydroxytryptamine receptor 2A (Homo sapiens), sequence (P28223 whole entry, looked up): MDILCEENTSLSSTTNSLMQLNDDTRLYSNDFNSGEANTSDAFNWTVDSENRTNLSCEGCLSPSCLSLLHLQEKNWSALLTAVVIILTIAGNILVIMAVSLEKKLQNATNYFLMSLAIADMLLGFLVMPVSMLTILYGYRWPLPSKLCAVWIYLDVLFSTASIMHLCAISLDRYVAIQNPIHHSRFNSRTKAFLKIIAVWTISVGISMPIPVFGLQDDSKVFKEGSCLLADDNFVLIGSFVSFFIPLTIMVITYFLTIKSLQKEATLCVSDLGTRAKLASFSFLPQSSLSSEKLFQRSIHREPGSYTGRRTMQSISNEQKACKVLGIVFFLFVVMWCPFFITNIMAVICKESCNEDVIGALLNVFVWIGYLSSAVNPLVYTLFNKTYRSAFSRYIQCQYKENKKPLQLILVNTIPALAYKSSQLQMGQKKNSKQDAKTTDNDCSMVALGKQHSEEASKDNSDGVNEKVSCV
How it was run: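 HTR2A-CHO cells, plated 18 h at 37 C/5% CO2, dye-loaded 1 h at 37 C; compounds in DMSO added by pin tool (agonist mode). Intracellular calcium flux read as kinetic fluorescence on FDSS over 2 min at 1 s intervals.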

[13] = target: Muscarinic acetylcholine receptor M1 (Homo sapiens) (UniProt P11229); assay: Cholinergic receptor muscarinic 1 (CHRM1) small molecule antagonists, cell-based qHTS assay (AID 1963588); also: nearly all actives have a fitted effect of over 40% in size; also: potency is read from the fitted curve at half-maximal effect
Muscarinic acetylcholine receptor M1 (Homo sapiens), sequence (P11229 whole entry, looked up): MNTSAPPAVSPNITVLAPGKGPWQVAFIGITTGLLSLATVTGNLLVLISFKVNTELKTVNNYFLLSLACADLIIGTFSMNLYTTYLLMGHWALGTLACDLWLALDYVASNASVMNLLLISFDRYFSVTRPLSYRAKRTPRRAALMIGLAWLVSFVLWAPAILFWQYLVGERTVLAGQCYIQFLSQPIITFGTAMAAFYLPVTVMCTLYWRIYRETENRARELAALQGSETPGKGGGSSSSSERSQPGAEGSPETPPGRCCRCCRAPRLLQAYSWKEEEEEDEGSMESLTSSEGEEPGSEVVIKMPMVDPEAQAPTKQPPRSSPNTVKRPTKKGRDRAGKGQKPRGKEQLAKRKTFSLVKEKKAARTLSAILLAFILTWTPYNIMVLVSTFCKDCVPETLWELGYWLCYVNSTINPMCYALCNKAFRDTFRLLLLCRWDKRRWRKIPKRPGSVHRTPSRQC
How it was run: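 Compounds were tested at 15 concentrations in three independent runs. Dye-loaded CHRM1-CHO cells were exposed 5 min at room temperature before stimulation by acetylcholine added at 50nM. Intracellular calcium was read kinetically on FDSS for 3 min.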

[14] = target: Muscarinic acetylcholine receptor M1 (Homo sapiens) (UniProt P11229); assay: Cholinergic receptor muscarinic 1 (CHRM1) small molecule agonists, cell-based qHTS assay (AID 1963589); also: nearly all actives have a fitted effect of over 35% in size
How it was run: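 Cells were plated and incubated 18 h at 37 C/5% CO2, loaded with calcium dye for 1 h at 37 C, then treated with compounds in DMSO. Fluorescence was recorded kinetically at 1 sec intervals.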

[15] = target: Beta-2 adrenergic receptor (Homo sapiens) (UniProt P07550); assay: Adrenergic beta2 receptor (ADRB2) small molecule antagonists, cell-based qHTS assay (AID 1963592); also: series mostly up to about 92 µM; nearly all actives have a fitted effect of over 50% in size
Beta-2 adrenergic receptor (Homo sapiens), sequence (P07550 whole entry, looked up): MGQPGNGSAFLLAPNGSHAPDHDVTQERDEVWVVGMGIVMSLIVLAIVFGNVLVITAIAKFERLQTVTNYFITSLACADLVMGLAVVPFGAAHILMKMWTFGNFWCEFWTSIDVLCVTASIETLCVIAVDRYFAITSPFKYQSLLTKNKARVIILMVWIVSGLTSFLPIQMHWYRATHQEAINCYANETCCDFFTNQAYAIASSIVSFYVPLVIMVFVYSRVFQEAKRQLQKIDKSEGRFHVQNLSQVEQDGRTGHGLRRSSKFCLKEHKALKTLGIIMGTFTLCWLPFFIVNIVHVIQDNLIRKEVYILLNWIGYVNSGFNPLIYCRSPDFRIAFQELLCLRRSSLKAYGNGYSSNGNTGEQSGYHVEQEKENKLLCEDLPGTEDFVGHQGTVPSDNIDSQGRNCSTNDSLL
How it was run: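 Assay format: CHO-ADRB2 cells, 18-20hr seeding at 37C/5% CO2, then compound plus 1nM isoproterenol agonist mix for 0.5hr RT. Homogeneous time-resolved fluorescence cAMP detection after 1hr, expressed as 665/615 nm ratio.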

[16] = target: D(2) dopamine receptor (Homo sapiens) (UniProt P14416); assay: Dopamine D2 receptor (DRD2) small molecule agonists, cell-based qHTS assay (AID 1963594); also: nearly all actives have a fitted effect of over 35% in size
D(2) dopamine receptor (Homo sapiens), sequence (P14416 whole entry, looked up): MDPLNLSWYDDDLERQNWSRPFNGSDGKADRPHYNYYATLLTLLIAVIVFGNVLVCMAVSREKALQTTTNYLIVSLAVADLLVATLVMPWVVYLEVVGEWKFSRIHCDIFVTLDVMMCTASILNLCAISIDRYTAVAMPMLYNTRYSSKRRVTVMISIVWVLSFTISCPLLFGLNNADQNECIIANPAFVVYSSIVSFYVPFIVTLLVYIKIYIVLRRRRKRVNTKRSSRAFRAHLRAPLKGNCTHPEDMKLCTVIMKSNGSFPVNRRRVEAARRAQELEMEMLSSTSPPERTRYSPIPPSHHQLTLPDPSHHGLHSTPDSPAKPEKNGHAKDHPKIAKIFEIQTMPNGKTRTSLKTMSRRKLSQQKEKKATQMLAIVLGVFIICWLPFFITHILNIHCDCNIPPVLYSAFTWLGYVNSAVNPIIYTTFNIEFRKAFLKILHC
How it was run: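 HEK293 cells stably expressing DRD2 were cultured 24 h at 37 C, then given Ro20-1724 (0.1 mM final) and compounds for 10 min at room temperature. NKH477 (200nM) was then added for 30 min. cAMP was read by HTRF.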

[17] = target: D(2) dopamine receptor (Homo sapiens) (UniProt P14416); assay: Dopamine D2 receptor (DRD2) small molecule antagonists, cell-based qHTS assay (AID 1963595; active = well fitted inhibition curve with a large enough effect in the signal ratio in the repeat runs, with a control signal flat; the % refers to the signal ratio; also: potency is read from the fitted curve at half-maximal effect)
How it was run: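 Antagonism was scored as restored cAMP in HEK293-DRD2 cells. These cells were stimulated with 200 nM NKH477 and 12 nM quinpirole for 30 min at room temperature, in the presence of 0.1 mM Ro20-1724.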

[18] = target: Beta-2 adrenergic receptor (Homo sapiens) (UniProt P07550); assay: Adrenergic beta2 receptor (ADRB2) small molecule agonists, cell-based qHTS assay (AID 1963593);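 also: CHO cells stably overexpressing human ADRB2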
How it was run: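 CHO cells stably over-expressing ADRB2 were plated overnight at 37C, then dosed with compounds plus a stimulation mix containing 100uM IBMX and 25uM Ro-20-1724 for 0.5hr at room temperature. cAMP was measured by HTRF competition, 1hr.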

[19] = p53 small molecule agonists, cell-based qHTS assay (AID 1963582; active = well fitted activation curve with a large enough effect in the signal ratio in the repeat runs, not every such curve was filed as active; the % refers to the signal ratio)
How it was run: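 Cells carrying a p53-responsive bla reporter are treated with test compounds for 16 h at 37 C; beta-lactamase activity is then detected with LiveBLAzer B/G FRET substrate after 2 h at room temperature.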

[20] = target: 5-hydroxytryptamine receptor 2A (Homo sapiens) (UniProt P28223); assay: 5-hydroxytryptamine receptor 2A (HTR2A) small molecule antagonists, cell-based qHTS assay (AID 1963586); also: nearly all actives have a fitted effect of over 45% in size
How it was run: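 CHO cells stably expressing human HTR2A were plated for 18 h at 37 C, then loaded with calcium dye for 1 h. Compounds were preincubated 5 min at room temperature before DOI (4 nM solution) was added. Kinetic fluorescence was read for 3 min.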

CO[C@@]12[C@H](COC(N)=O)C3=C(C(=O)C(C)=C(N)C3=O)N1C[C@@H]1N[C@@H]12
Potency [1]: 11.9 µM (active) | Potency [2]: inactive | Potency [3]: inactive | Potency [4]: inactive | Potency [5]: inactive | Potency [6]: 4.46 µM (active) | Potency [7]: inactive | Potency [8]: inactive | Potency [9]: inactive | Potency [10]: inactive

CSc1ccc2c(c1)C(N1CCN(C)CC1)Cc1ccccc1S2 (centres undefined)
Potency [1]: inactive | Potency [2]: inactive | Potency [3]: inactive | Potency [4]: inactive | Potency [5]: inactive | Potency [7]: inactive | Potency [11]: inactive | Potency [8]: inactive | Potency [12]: inactive | Potency [13]: 0.729 µM (active) | Potency [14]: inactive | Potency [15]: inactive | Potency [16]: inactive | Potency [17]: 0.0473 µM (active)

COc1ccc(-c2cc(=S)ss2)cc1
Potency [1]: 33.5 µM (active) | Potency [2]: inactive | Potency [3]: inactive | Potency [4]: inactive | Potency [5]: inactive | Potency [6]: inactive | Potency [7]: inactive | Potency [8]: inactive | Potency [12]: inactive | Potency [14]: inactive | Potency [9]: inactive | Potency [10]: inactive | Potency [15]: inactive | Potency [18]: inactive | Potency [16]: inactive

COC(=O)Nc1nc2ccc(C(=O)c3ccccc3)cc2[nH]1
Potency [1]: 3.76 µM (active) | Potency [2]: inactive | Potency [3]: inactive | Potency [4]: inactive | Potency [5]: inactive | Potency [6]: inactive | Potency [11]: inactive | Potency [10]: inactive | Potency [15]: inactive | Potency [16]: inactive | Potency [17]: inactive

CCc1nn(CCCN2CCN(c3cccc(Cl)c3)CC2)c(=O)n1CCOc1ccccc1
Potency [1]: inactive | Potency [2]: inactive | Potency [3]: inactive | Potency [4]: inactive | Potency [5]: inactive | Potency [6]: inactive | Potency [11]: inactive | Potency [8]: inactive | Potency [19]: inactive | Potency [12]: inactive | Potency [16]: inactive

Cc1cc([N+](=O)[O-])ccc1N
Potency [1]: inactive | Potency [2]: inactive | Potency [3]: inactive | Potency [4]: inactive | Potency [5]: inactive | Potency [7]: inactive | Potency [11]: inactive | Potency [8]: inactive | Potency [19]: inactive | Potency [20]: inactive | Potency [12]: inactive | Potency [13]: inactive | Potency [14]: inactive | Potency [9]: inactive | Potency [10]: inactive | Potency [15]: inactive | Potency [18]: inactive | Potency [17]: inactive

O=C(/C=C/c1ccc([N+](=O)[O-])cc1)c1ccccc1
Potency [1]: 54.6 µM (active) | Potency [2]: inactive | Potency [3]: inactive | Potency [4]: inactive | Potency [5]: inactive | Potency [6]: inactive | Potency [11]: 20.5 µM (active) | Potency [8]: inactive | Potency [19]: inactive | Potency [20]: inactive | Potency [12]: inactive | Potency [13]: inactive | Potency [14]: inactive | Potency [15]: inactive | Potency [16]: inactive

O=[N+]([O-])c1cc(N(CCO)CCO)ccc1NCCO
Potency [1]: inactive | Potency [2]: inactive | Potency [3]: inactive | Potency [4]: inactive | Potency [5]: inactive | Potency [6]: inactive | Potency [11]: inactive | Potency [8]: inactive | Potency [19]: inactive | Potency [20]: inactive | Potency [12]: inactive | Potency [13]: inactive | Potency [14]: inactive | Potency [9]: inactive | Potency [10]: inactive
